# Measurements reported in PubChem BioAssay (NCATS).
# Records with an inconclusive call do not appear. Values without a mark were called inactive. Calls of active or inactive are those of the source. The call rests on the fitted dose curve; in most records, active means well fitted curve in the direction sought with a large enough effect; inconclusive means small, poorly fitted or top-dose-only effect, or another doubt; inactive means no such curve, though single readings can be large; an effect the other way counts as inactive or inconclusive.
# How the values were obtained:
# [1] = tested on: OV90; assay: Primary qHTS to identify gynecologic anti-cancer compounds using libraries of approved drugs and bioactive compounds (AID 1345084); conditions: Gynecologic cancer cell panel viability, ATPlite luminescence, 48 h; series mostly up to 57.5 µM; further: nearly all actives have a fitted effect of over 55% in size
# Outline: (§1)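 ATP-based viability (ATPlite), 1,000 cells/well, 16 h pre-incubation, 48 h compound at 37 C, 5% CO2, 15 min RT before read.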
# [2] = tested on: PA-1; assay: as above; conditions: Gynecologic cancer cell panel viability, ATPlite luminescence, 48 h; series mostly up to 57.5 µM
# Outline: as §1
# [3] = tested on: SKOV3; assay: as above; conditions: Gynecologic cancer cell panel viability, ATPlite luminescence, 48 h; series mostly up to 57.5 µM
# Outline: as §1
# [4] = tested on: Tov-21-G; assay: as above; conditions: Gynecologic cancer cell panel viability, ATPlite luminescence, 48 h; series mostly up to 57.5 µM
# Outline: as §1
# [5] = tested on: Tov112D; assay: as above; conditions: Gynecologic cancer cell panel viability, ATPlite luminescence, 48 h; series mostly up to 57.5 µM
# Outline: as §1
# [6] = Drug repurposing screens with cells derived from glioblastoma tumor samples (AID 1345199); conditions: GBM patient neurospheres viability, ATP luminescence, 48 h; further: nearly all actives have a fitted effect of over 40% in size
# Outline: (§2)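 Primary testing used CD133+ neurospheres from four GBM patients, seven concentrations, 48 h exposure and ATP-based viability; confirmation added three slower-growing patient lines.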
# [7] = tested on: astro; assay: as above; conditions: viability, ATP luminescence, 48 h; series mostly up to 45.9 µM
# Outline: as §2
# [8] = qHTS assay to identify inhibitors of the type 1 interferon - major histocompatibility complex class I in skeletal muscle: Counter screen cell viability and HiBit confirmation (AID 1347412); conditions: iHSKM muscle cells + IFN-b, HiBiT or CellTiter-Glo, 24 h; for activity change, negative = inhibition: at 45.9 µM (top of the series); on all read-outs here: nearly all actives have a fitted effect of over 60% in size
# Outline: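 After 24 h with human IFN-beta (4 ng/ml) and compound titrations (top 46 uM final, 1:3, 12 points), HLA-B HiBit myoblasts were lysed for either Nano-Glo HiBiT luminescence or CellTiter Glo viability on paired plates.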
# [9] = at 45.9 µM (top of the series), tumour line B
# On the % scale 0 is the no-effect control and ±100 the full control effect; potency means the concentration at half of the fitted maximal effect.
smiles,measurement,setting,value
COc1ccc2c(c1)CC[C@@H](CN(C)CC(=O)O)[C@H]2c1ccccc1,Potency,[1],inactive
same,Potency,[2],inactive
same,Potency,[3],inactive
same,Potency,[4],inactive
same,Potency,[5],inactive
CC(=O)SC[C@@H](C)C(=O)N1CCC[C@H]1C(=O)N[C@@H](Cc1ccccc1)C(=O)O,"activity, negative = cell killing",[6]; [9],-6.65%
same,"activity, negative = cell killing","[6]; at 45.9 µM (top of the series), tumour line D",2.25%
same,"activity, negative = cell killing","[6]; at 46.1 µM (top of the series), tumour line C",-6.2%
same,Potency,[7],inactive
COC(=O)C1=C(C)NC(C)=C(C(=O)OCCN2CCN(C(c3ccccc3)c3ccccc3)CC2)C1c1cccc([N+](=O)[O-])c1 (configuration not stated),"activity, negative = cell killing",[6]; [9],-14.4%
same,Potency,[6]; tumour line A,3.16 µM (active)
same,Potency,[6]; tumour line C,16.4 µM (active)
same,Potency,[6]; tumour line D,15.8 µM (active)
same,Potency,[7],inactive
CNC(=O)c1cc(Oc2ccc(NC(=O)Nc3cc(C(C)(C)C)nn3-c3ccc4ncccc4c3)c(F)c2)ccn1,Potency,[2],20 µM (active)
same,Potency,[4],28.2 µM (active)
N#CCNC(=O)c1ccc(-c2ccnc(Nc3ccc(N4CCOCC4)cc3)n2)cc1,Potency,[2],14.1 µM (active)
same,Potency,[4],14.1 µM (active)
same,Potency,[5],inactive
same,Potency,[8]; HiBiT,4.43 µM (active)
same,"activity change, negative = inhibition",[8]; Viability,-6.53%
Cc1cc(Nc2cc(CN3CCOCC3)c3nc(C)c(Cc4ccc(Cl)cc4F)n3n2)n[nH]1,Potency,[2],inactive
same,Potency,[5],inactive
same,Potency,[8]; HiBiT,3.52 µM (active)
CC[C@@]1(O)C(=O)OCc2c1cc1n(c2=O)Cc2cc3cc(O)ccc3nc2-1,Potency,[2],0.282 µM (active)
same,Potency,[4],3.55 µM (active)
same,Potency,[5],0.0794 µM (active)
same,Potency,[8]; HiBiT,2.79 µM (active)
same,"activity change, negative = inhibition",[8]; Viability,8.39%
CCS(=O)(=O)c1cccc(-c2cc(C(=O)NC3CCN(C)CC3)c(C)c3[nH]c4ncc(C)cc4c23)c1,Potency,[2],1.26 µM (active)
same,Potency,[3],5.62 µM (active)
same,Potency,[5],2 µM (active)
same,Potency,[8]; HiBiT,2.79 µM (active)
CNC(=O)c1nn(C)c2c1C(C)(C)Cc1cnc(Nc3ccc(N4CCN(C)CC4)cc3)nc1-2,Potency,[2],2.24 µM (active)
same,Potency,[5],2.24 µM (active)
same,Potency,[8]; HiBiT,1.98 µM (active)
same,"activity change, negative = inhibition",[8]; Viability,28.9%
CCc1c2c(nc3ccc(O)cc13)-c1cc3c(c(=O)n1C2)COC(=O)[C@]3(O)CC,Potency,[1],1.78 µM (active)
same,Potency,[4],3.16 µM (active)
same,Potency,[8]; HiBiT,1.4 µM (active)
same,"activity change, negative = inhibition",[8]; Viability,-11.1%
CC(C)c1cnn2c(NCc3ccccc3)cc(N[C@@H](CO)[C@H](O)CO)nc12,Potency,[2],1 µM (active)
same,Potency,[4],1.58 µM (active)
same,Potency,[5],3.16 µM (active)
O=C(O)C1(Cc2cccc(Nc3nccs3)n2)CCC(Oc2cccc(Cl)c2F)CC1 (configuration not stated),Potency,[1],inactive
same,Potency,[5],1 µM (active)
Cc1cnc(Nc2ccc(F)cc2Cl)nc1-c1c[nH]c(C(=O)N[C@H](CO)c2cccc(Cl)c2)c1,Potency,[2],31.6 µM (active)
same,Potency,[4],28.2 µM (active)
CC(=O)Nc1nc(C)c(-c2ccc(Cl)c(S(=O)(=O)NCCO)c2)s1,Potency,[2],15.8 µM (active)
same,Potency,[3],11.2 µM (active)
O=C(Nc1ncc(-c2cc(C(F)F)nn2-c2c(Cl)cccc2Cl)s1)C1CC1,Potency,[2],1.78 µM (active)
same,Potency,[4],1.78 µM (active)
same,Potency,[5],1.58 µM (active)
COCCOc1ccc2c(c1)ncn2-c1ccc2cccc(N3CCC(N)CC3)c2n1,Potency,[2],7.94 µM (active)
CCCCOc1c(C(=O)c2c(F)cc(C)cc2F)cnc2n[nH]cc12,Potency,[2],7.94 µM (active)
same,Potency,[3],inactive
OCCCNc1cc(-c2ccnc(Nc3cccc(Cl)c3)n2)ccn1,Potency,[2],0.1 µM (active)
same,Potency,[4],0.158 µM (active)
same,Potency,[5],0.316 µM (active)
same,Potency,[8]; HiBiT,0.125 µM (active)
same,"activity change, negative = inhibition",[8]; Viability,15.1%
COc1c(OCCCN2CCOCC2)ccc2c3n(c(=NC(=O)c4cnc(N)nc4)nc12)CCN3,Potency,[2],0.631 µM (active)
same,Potency,[3],0.0631 µM (active)
same,"activity change, negative = cytotoxicity",[5],-17.3% [at 11.6 µM]
Cn1cc(-c2[nH]c3cc(NC(=O)[C@H](N)C4CCCCC4)cc4c3c2C=NNC4=O)cn1,Potency,[3],7.08 µM (active)
same,Potency,[4],10 µM (active)
CCN(CC)CCNC(=O)c1ccc2nc(-c3ccccc3)c(-c3ccc(CN4CCC(n5c(=O)[nH]c6ccccc65)CC4)cc3)nc2c1,Potency,[2],inactive
same,Potency,[4],inactive
same,Potency,[5],inactive
c1ccc2c(CCNc3ccc(Nc4ccncc4)cc3)c[nH]c2c1,Potency,[2],10 µM (active)
same,Potency,[4],inactive
Cc1cnc(-c2cnc(NCCNc3ccc(C#N)cn3)nc2-c2ccc(Cl)cc2Cl)[nH]1,Potency,[2],inactive
same,Potency,[3],inactive
same,Potency,[4],inactive
same,Potency,[5],inactive
COc1cccc2nc(-c3cccs3)nc(NN3C(=O)C=C(C)C3=O)c12,Potency,[2],1.58 µM (active)
same,Potency,[5],0.891 µM (active)
Nc1cccc(-c2cc3c(Oc4cccc(O)c4)ncnc3[nH]2)c1,Potency,[3],3.98 µM (active)
Cc1cc(Nc2nc(N[C@@H](C)c3ccc(F)cc3)c(C#N)cc2F)n[nH]1,Potency,[2],7.08 µM (active)
same,Potency,[8]; HiBiT,2.22 µM (active)
C=CCn1c(=O)c2cnc(Nc3ccc(N4CCN(C)CC4)cc3)nc2n1-c1cccc(C(C)(C)O)n1,Potency,[2],1.58 µM (active)
same,Potency,[3],0.447 µM (active)
same,Potency,[4],0.631 µM (active)
same,Potency,[5],2 µM (active)
Nc1nc(Nc2ccc(S(N)(=O)=O)cc2)nn1C(=O)c1c(F)cccc1F,Potency,[2],28.2 µM (active)
same,Potency,[3],inactive
same,Potency,[8]; HiBiT,2.49 µM (active)
same,"activity change, negative = inhibition",[8]; Viability,19%
CCn1nnc2c(N3CCOCC3)nc(-c3ccc(NC(=O)Nc4ccc(C(=O)N5CCN(C)CC5)cc4)cc3)nc21,Potency,[2],0.398 µM (active)
same,Potency,[3],0.316 µM (active)
same,Potency,[4],0.224 µM (active)
same,Potency,[8]; Viability,0.991 µM (active)
NC1(Cc2ccc(Cl)cc2)CCN(c2ncnc3[nH]ccc23)CC1,Potency,[2],inactive
same,Potency,[5],inactive
Cc1cc(N2CCOCC2)cc2[nH]c(-c3c(NC[C@@H](O)c4cccc(Cl)c4)cc[nH]c3=O)nc12,Potency,[2],14.1 µM (active)
same,Potency,[3],14.1 µM (active)
same,Potency,[8]; HiBiT,6.25 µM (active)
c1nc2nc(Nc3ccc(N4CCOCC4)cc3)nc(NC3CCCCC3)c2[nH]1,Potency,[1],inactive
same,Potency,[5],inactive
same,Potency,[8]; HiBiT,6.25 µM (active)
COc1cc2c(cc1-c1c(C)noc1C)ncc1[nH]c(=O)n([C@H](C)c3ccccn3)c12,Potency,[2],inactive
Nc1ccccc1NC(=O)c1ccc(CNc2nccc(-c3cccnc3)n2)cc1,Potency,[2],0.708 µM (active)
same,Potency,[3],3.98 µM (active)
same,Potency,[4],2.82 µM (active)
same,Potency,[5],3.55 µM (active)
same,Potency,[8]; HiBiT,3.94 µM (active)
same,"activity change, negative = inhibition",[8]; Viability,3.24%
